Results with a measured potency or affinity are listed apart. Results filed as inconclusive are left out. The source made the active and inactive calls. How the calls were made is not given here.
Experiment: general cell-killing toxicity readout – plate reader, dry powder samples, cytotoxicity control for PAX8 inhibitor project, dose response (AID 743021)
Settings: cell line, non-specific cytotoxicity counter-screen; series mostly up to 35 µM

Compound	outcome
Cc1ccc(S(=O)(=O)CCC(=O)c2ccc(F)cc2)cc1	inactive
COc1cccc2c1C(=O)c1c(O)c3c(c(O)c1C2=O)CC(O)(C(C)=O)CC3OC1CC(N(C)C)C(O)C(C)O1 (stereo not given)	inactive
COc1cc(-c2cnc3c(NC=O)cc(-c4ccc(C)cc4)cn23)cc(OC)c1OC	inactive
COc1cc(/C=C2\COC/C(=C\c3cc(OC)c(OC)c(OC)c3)C2=O)cc(OC)c1OC	inactive
N#Cc1c(N)n(C2OC(CO)C(O)C2O)c2ncnc(N)c12 (stereo not given)	inactive
C[C@H]1CCCCO[C@H](CN(C)C(=O)Nc2ccc(C(F)(F)F)cc2)[C@@H](C)CN([C@@H](C)CO)C(=O)c2cc(NC(=O)Nc3ccc(F)cc3)ccc2O1	inactive
CC(=NNC(=S)N1CCN(C2CCCCCC2)CC1)c1ccccn1	inactive
C=CC(=O)N=c1sc2ccccc2n1-c1ccccc1	inactive
COC(=O)c1ccccc1-c1c2ccc(=N)cc-2oc2cc(N)ccc12	inactive
COc1ccccc1-n1cc([C@@H]2C[C@H]3CN(c4ccccc4)C(=O)[C@]34CCCN24)cn1	inactive
CNC[C@@H](CC1CCCCC1)NC[C@H](CC(C)C)NCCc1cccc(C(F)(F)F)c1	inactive
C=CCNC(=S)N/N=C(\C)c1ccccn1	inactive
C[C@H]1CCCCO[C@H](CN(C)C(=O)Nc2ccc(C(F)(F)F)cc2)[C@@H](C)CN([C@@H](C)CO)C(=O)c2cc(NS(=O)(=O)c3ccc(Cl)cc3)ccc2O1	inactive
Oc1c(I)cc(I)c2cccnc12	inactive
CC(=O)Nc1cc(-c2cccc(C(=O)NCCN(C)C)c2)cn2c(-c3cccc(C(F)(F)F)c3)cnc12	inactive
CCC1(O)C(=O)OCc2c1cc1n(c2=O)Cc2cc3c(N)cccc3nc2-1 (stereo not given)	inactive
O=C(Nc1ccc([N+](=O)[O-])cc1)Nc1nc(-c2ccc(Cl)s2)cs1	inactive
COc1ccc(OC)c(-c2nnc3n2N=C(c2ccc(OC)c(OC4CCOC4)c2)CS3)c1 (stereo not given)	inactive
COc1cc(NC(=O)Cn2ncc(Cl)c(Cl)c2=O)c(C)cc1[N+](=O)[O-]	inactive
Cn1nnnc1Sc1ncnc2scc(-c3cccc4c3sc3ccccc34)c12	inactive

Compound	outcome
N#Cc1cccc(-c2ccc(C3[C@@H]4CN(C(=O)C5CC5)C[C@H]3N4)cc2)c1 (stereo not given in full)	inactive
CCOc1ccccc1C1C2=C(COC2=O)Nc2cc3c(cc21)OCO3 (stereo not given)	inactive
Cc1cccc(C2(c3cccc(C)c3)CC2C(=O)Nc2ccc([N+](=O)[O-])cc2O)c1 (stereo not given)	inactive
CC[C@@]1(O)C(=O)OCc2c1cc1n(c2=O)Cc2cc3c(N)cccc3nc2-1	inactive
CC(=O)OC1CCC2(C)C(CCC3C4CC=C(C(C)=O)C4(C)OC(=O)CC32)C1 (stereo not given)	inactive
Cn1cc(C2=C(c3ccc(Cl)cc3Cl)C(=O)NC2=O)c2ccccc21	inactive
C[C@@H]1CCCCO[C@@H](CN(C)CC2CCCCC2)[C@H](C)CN([C@H](C)CO)C(=O)c2cc(NS(=O)(=O)c3ccc(Cl)cc3)ccc2O1	inactive
CCOC(=O)c1cnc2ccc(C(=O)OC)cc2c1Nc1ccc(C(=O)O)cc1	inactive
CCN1CCN(Cc2ccc(NC(=O)c3cc(NC(=O)C(=O)c4c[nH]c5ccccc45)cc(OC)c3)cc2C(F)(F)F)CC1	inactive
CCC(=O)OCCNc1cc(Sc2nccn2C)c2nonc2c1[N+](=O)[O-]	inactive
Cc1cccc(C)c1NS(=O)(=O)c1ccc(-c2cnc(C3CC3)o2)cc1	inactive
C#CCN(C[C@@H]1[C@@H](OC(=O)Nc2cccs2)[C@@H](OC(=O)Nc2cccs2)Cn2c(=O)ccc(=O)n21)S(=O)(=O)c1ccc(C)cc1	inactive
COc1cc(C2C3=C(Nc4ncnn42)c2ccccc2CC3)cc(OC)c1OC (stereo not given)	inactive
Cc1cc(NC(=O)c2ccc([N+](=O)[O-])o2)ccc1NC(=O)c1ccco1	inactive
N#CC1(NC(=O)Cn2ncc(Cl)c(Cl)c2=O)CCCCC1	inactive
CCOC(=O)c1cnn(CCOC(=O)c2cccc(F)c2)c1NC(=O)c1cccc(F)c1	inactive
CCS(=O)(=O)c1ncc(Cl)c(C(=O)Nc2ccc(S(=O)(=O)N3CCCC(C)C3)cc2)n1 (stereo not given)	inactive
CC(C)(C)C(=O)Nc1ccc(NC(=O)c2ccco2)nc1	inactive
Cc1ccc(C(=O)c2cc([N+](=O)[O-])ccc2N2CCCCC2)cc1	inactive
C#CCN(C[C@@H]1[C@@H](OC(=O)NCc2ccc(OC)c(OC)c2)[C@@H](OC(=O)NCc2ccc(OC)c(OC)c2)Cn2c(=O)ccc(=O)n21)S(=O)(=O)c1ccc(C)cc1	inactive

From PubChem BioAssay
